Inconclusive results are not listed. Values without a mark were called inactive. Calls come from the whole dose curve; as a rule, active = well fitted activation curve with a large enough effect in the signal ratio in the repeat runs (not every such curve was filed as active); inconclusive = weak or mixed curves, or effect the other way; inactive = flat fitted curve, though single readings scatter; the % refers to the signal ratio.
% is set by controls: 0 for no effect and ±100 for the full control effect.

Sequence of Bile acid receptor (Homo sapiens) (Q96RI1 whole entry, looked up): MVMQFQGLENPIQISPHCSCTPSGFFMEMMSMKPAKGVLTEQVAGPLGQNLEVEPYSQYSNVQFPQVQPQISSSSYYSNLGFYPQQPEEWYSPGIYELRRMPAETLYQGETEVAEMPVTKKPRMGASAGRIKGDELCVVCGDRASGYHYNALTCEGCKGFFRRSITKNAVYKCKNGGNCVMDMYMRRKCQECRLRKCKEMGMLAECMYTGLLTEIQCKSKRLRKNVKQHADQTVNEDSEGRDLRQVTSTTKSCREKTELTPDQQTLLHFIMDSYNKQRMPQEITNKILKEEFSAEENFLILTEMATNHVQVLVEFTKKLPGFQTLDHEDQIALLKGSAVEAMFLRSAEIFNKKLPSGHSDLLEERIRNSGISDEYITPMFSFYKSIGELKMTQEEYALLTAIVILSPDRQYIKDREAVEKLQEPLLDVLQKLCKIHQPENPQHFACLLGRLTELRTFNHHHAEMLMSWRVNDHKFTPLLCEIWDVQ

This experiment addresses Bile acid receptor (Homo sapiens) (UniProt Q96RI1). Briefly: qHTS assay to identify small molecule agonists of the farnesoid-X-receptor (FXR) signaling pathway (AID 743220). Conditions: HEK293T FXR-UAS-bla, beta-lactamase FRET ratio, 16 h; series mostly up to 62.6 µM; activation: at the top concentration. An excerpt: National Center for Advancing Translational Sciences [NCATS]
NIH Chemical Genomics Center [NCGC]
U.S. Environmental Protection Agency [EPA]
National Institutes of Environmental Health Sciences [NIEHS]
National Toxicology Program [NTP]
U.S. Food and Drug Administration [FDA]
The farnesoid-X-receptor (FXR), a nuclear hormone receptor, is highly expressed in liver, intestine, kidney and adrenal cortex. Natural ligands of FXR are the bile acids (Cholic acid, Chenodeoxy cholic acid etc). FXR is an important regulator of diverse metabolic pathways, including the bile acid homeostasis, lipid and glucose metabolisms. FXR regulates the expression of target genes by binding either as a monomer or as a heterodimer with the retinoid X receptor (RXR). Numerous studies have reported that FXR exerts protective function during cholestasis, diabetes, liver regeneration, and cancer. To identify compounds that activate FXR signaling, GeneBLAzer FXR-UAS-bla HEK 293T cell line (Invitrogen, Carlsbad, CA) containing a beta-lactamase reporter gene under the control of a UAS response element was used to screen the Tox21 10K compound library.
Tox21 Assay Protocol Summary:
FXR-bla cells were dispensed at 5000 cells/5uL/well in 1536-well black wall/clear bottom plates using a Multidrop Combi (Thermo Fisher Scientific, Waltham, MA) dispenser. After the assay plates were incubated at 37C and 5% CO2 for 5 h, 23 nL of compounds dissolved in DMSO, positive controls or DMSO only was transferred to the assay plate by a Pintool station (Kalypsys, San Diego, CA). The assay plates were incubated at 37C for 16 h. After 1 uL of LiveBLAzerTM B/G FRET substrate was added using a Bioraptr Flying Reagent Dispenser (FRD) workstation (Beckman Coulter, Indianapolis, IN), the plates were incubated at room temperature for 2 h, and fluorescence intensity was measured by an Envision plate reader (PerkinElmer, Shelton, CT).
(In general: Quantitative high-throughput screening tests each substance at several concentrations.)
As to `C[C@@H]1C[C@H]2[C@@H]3C[C@H](F)C4=CC(=O)C(Cl)=C[C@]4(C)[C@@]3(F)[C@@H](O)C[C@]2(C)[C@@]1(O)C(=O)CO`, the “activation” value is -0.888%.

With `CC(C)=CCC/C(C)=C/C#N`, the “activation” value was 0.519% [at 81.1 µM].

As to `FB(F)F`, the “activation” value was 1.88% [at 81.1 µM].

With `O=Cc1cccc(Br)c1`, the “activation” value was 0.384% [at 81.1 µM].

Turning to `CNC(=O)Nc1ccc(Cl)c(Cl)c1`, the “activation” value was -5.88%.

Consider `COc1cc(-c2ccc(=O)[nH]n2)ccc1OC(F)F`, for which the “activation” value is -0.351%.

On to `CN(C)CCCCCCN(C)C`, for which the “activation” value is 0.411% [at 81.1 µM].

In the case of `NCCCC[C@H](N[C@@H](CCc1ccccc1)C(=O)O)C(=O)N1CCC[C@H]1C(=O)O`, the “activation” value is -1.04%.

Consider `CC(C)CCCO`, for which the “activation” value is -1.95%.

As to `CCCCCCCCN1CCCC1=O`, the “activation” value is 0.612%.

On to `CC(C)(C)C(=O)Oc1ccc(S(=O)(=O)Nc2ccccc2C(=O)NCC(=O)O)cc1`, for which the “activation” value is 0.0537%.

Regarding `C=C(C)C(=O)OCCOCCOCCOCCOC(=O)C(=C)C`, the “activation” value is 0.122%.

Consider `C=COC(=O)C(C)(CC)CCC(C)C` (stereo not given), for which the “activation” value is 0.174%.

For the compound `CCCCc1ccc2c(n1)[C@@H](c1ccc(OC)cc1C[C@H](C)C(=O)O)[C@H](C(=O)O)[C@H]2c1ccc2c(c1)OCO2`, the “activation” value is -0.826%.

Turning to `Cc1nc2ccc(CN(C)c3ccc(C(=O)N[C@@H](CCC(=O)O)C(=O)O)s3)cc2c(=O)[nH]1`, the “activation” value was 4.11%.

`CC(C#N)(CCC(=O)O)N=NC(C)(C#N)CCC(=O)O` (stereo not given): the “activation” value was -0.822%.

On to `CC(C)C[C@@H](N)C(=O)O`, for which the “activation” value is 2.43% [at 29.1 µM].

Regarding `CC(=O)C1CCCCC1=O` (stereo not given), the “activation” value is -1.42%.

In the case of `Cc1coc2ccccc2c1=O`, the “activation” value was -0.0049%.

Regarding `Nc1ccn([C@@H]2O[C@H](CO)[C@@H](O)C2O)c(=O)n1` (stereo not given in full), the “activation” value is -8.21%.

On to `C[C@H]1[C@H](NC(=O)/C(=N/OC(C)(C)C(=O)O)c2csc(N)n2)C(=O)N1S(=O)(=O)O` (stereo in doubt), for which the “activation” value is 0.931%.

As to `Cc1ccc(-c2ncc(Cl)cc2-c2ccc(S(C)(=O)=O)cc2)cn1`, the “activation” value was 1.49%.

Take `c1ccc(CCc2ccccc2)cc1`: the “activation” value is -0.558%.

On to `CC(C)CC(C)(N)C#N` (stereo not given), for which the “activation” value was -0.546% [at 81.1 µM].

Consider `NS(=O)(=O)Cc1noc2ccccc12`, for which the “activation” value is -3.8%.

`COc1cc(C(=O)OC(COCCC(C)C)CN2CCOCC2)cc(OC)c1OC` (stereo not given): the “activation” value was -1.92%.

With `CC(C)(C)C(=O)c1ccccc1`, the “activation” value was -3.35%.

Take `C[N+]1(C)CCCC(OC(=O)C(O)(c2ccccc2)c2ccccc2)C1` (stereo not given): the “activation” value was -0.762%.

As to `NC(=O)NC1N=C([O][Al])NC1=O` (stereo not given), the “activation” value is -1.68%.

Turning to `CCCCCCCCCCCCSC`, the “activation” value was -0.313%.

Take `[K+]`: the “activation” value is 0.684%.

`Cc1ccnc(NS(=O)(=O)c2ccc(N)cc2)n1`: the “activation” value was -0.981%.

In the case of `Nc1ccncc1N`, the “activation” value is -1.33%.

For the compound `N[C@H](C(=O)O)[C@@H](O)c1ccc(O)c(O)c1`, the “activation” value is -0.0843%.

Consider `O=C1NC(=O)C2CC=CCC12` (stereo not given), for which the “activation” value is -0.279%.

Consider `C=C(C)C(=O)OCC(O)CO` (stereo not given), for which the “activation” value was 1.82%.

For `CCN[C@H]1C[C@H](C)S(=O)(=O)c2sc(S(N)(=O)=O)cc21`, the “activation” value was -1.07%.

Consider `CN(C)CCCN(C)CCCN(C)C`, for which the “activation” value was -2.65%.

As to `Nc1c2c(nc3c1CCC3)CCCC2`, the “activation” value is -3.4%.

Take `CO[C@@]1(NC(=O)CSC[C@@H](N)C(=O)O)C(=O)N2C(C(=O)O)=C(CSc3nnnn3C)CS[C@@H]21`: the “activation” value was -0.383%.

These data come from PubChem BioAssay (Tox21).
